# Values joined by “and” are separate entries in the source; they are usually repeats but may differ in a detail not shown here. Equal values may be shown once. Records with an inconclusive call do not appear. A call without a number means that no potency is given here. Where a structure was tested more than once in an assay, its records may differ in their call. Active and inactive are the calls of the source. Calls follow the shape of the dose curve; as a rule, active = well fitted curve in the direction sought with a large enough effect; inconclusive = small, poorly fitted or top-dose-only effect, or another doubt; inactive = no such curve, though single readings can be large; an effect the other way counts as inactive or inconclusive. Where a SMILES comes first, the peptide text is derived from it.
# Columns and labels:
# [1] = P-glycoprotein substrates identified in KB-3-1 adenocarcinoma cell line, qHTS therapeutic library screen (AID 1346986); conditions: KB-3-1 parental cells viability, CellTiter-Glo, 72 h; series mostly up to 44.5 µM; also: nearly all actives have a fitted effect of over 60% in size;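 also: potency is for cytotoxicity meaning loss of cell viability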
# Procedure, shortened: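 KB-3-1 parental and colchicine-selected P-gp-overexpressing KB-8-5-11 cells (colchicine omitted during assay), 500 cells/well, dosed in dose-response for 72 h at 37 °C; CellTiter-Glo luminescence. Cytotoxic: curve class -1.1 to -2.4, max response >50%, AC50 < 10 uM.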
# [2] = P-glycoprotein substrates identified in KB-8-5-11 adenocarcinoma cell line, qHTS therapeutic library screen (AID 1346987); conditions: KB-8-5-11 (P-gp overexpressing) viability, CellTiter-Glo, 72 h; series mostly up to 44.5 µM; also: nearly all actives have a fitted effect of over 65% in size
# Procedure, shortened: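 Steps: plate 500 KB-8-5-11 cells/well in DMEM + 10% FCS (colchicine removed); pin compounds in dose-response; incubate 72 h, 37 degree C, 5% CO2; add CellTiter-Glo, 5 min; read luminescence.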
# Potency is read from the fitted curve at half-maximal effect.
smiles,measurement,setting,value
CC1(C)C[C@@H]2[C@H](C1)[C@@]1(C)C[C@]13C(O)OC[C@]3(O)[C@H]2O (some centres undefined),Potency,[1],inactive
same,Potency,[2],inactive
CCCN(CCN1CCN(c2ccccc2OC)CC1)C1CCc2ncsc2C1 (centres undefined),Potency,[1],inactive
same,Potency,[2],inactive
Cc1[nH]c2ccccc2c1CC(=O)N[C@@H](Cc1ccccc1)C(=O)N(C)c1ccccc1,Potency,[1],inactive
COc1cc(OC)cc(-c2ccc3c(-c4ccc(F)cc4)[nH]nc3n2)c1,Potency,[1],inactive
COC(=O)C(CC1CCCC1)c1ccc(S(C)(=O)=O)cc1 (centres undefined),Potency,[1],inactive
same,Potency,[2],inactive
CC1=C(CO)C2(C)CCCC(C)(C)C2C(O)C1O (centres undefined),Potency,[1],inactive
same,Potency,[2],inactive
COC(=O)C1=COC(OC2OC(CO)C(O)C(O)C2O)C2C(COC(=O)/C=C/c3ccc(O)cc3)C(O)C(O)C12 (centres undefined),Potency,[1],inactive
same,Potency,[2],inactive
Cc1occc(=O)c1O[C@@H]1O[C@H](CO)[C@@H](O)[C@H](O)[C@H]1O,Potency,[1],inactive
same,Potency,[2],inactive
COC(=O)[C@H](Cc1ccc([N+](=O)[O-])cc1)NC(=O)c1cccc2ccccc12,Potency,[1],inactive
same,Potency,[2],inactive
OC[C@H]1O[C@@H](OCc2ccccc2)[C@H](O[C@@H]2OC[C@@H](O)[C@H](O)[C@H]2O)[C@@H](O)[C@@H]1O,Potency,[1],inactive
same,Potency,[2],inactive
Cc1nnc(-c2ccc3occ(-c4ccc(S(C)=O)cc4)c3c2)o1 (centres undefined),Potency,[1],inactive
C[C@@H]1C[C@H]2OC(=O)[C@@]3(C)CCC[C@](C)(C23)[C@@]1(O)CCC1=CC(=O)OC1O (some centres undefined),Potency,[1],inactive
same,Potency,[2],inactive
COC(=O)C[C@@H]1C(C(=O)O)=CO[C@@H](O[C@@H]2O[C@H](CO)[C@@H](O)[C@H](O)[C@H]2O)/C1=C\COC(=O)/C=C/c1ccc(O)c(OC)c1,Potency,[1],inactive
same,Potency,[2],inactive
Cc1c(F)cc(C(=O)NC2CC2)cc1-c1ccc(C(=O)NCC(C)(C)C)cn1,Potency,[1],920 nM (active)
same,Potency,[2],inactive and 1.03 µM (active)
CC1(C)CC[C@]2(C(=O)O[C@@H]3O[C@H](CO)[C@@H](O)[C@H](O)[C@H]3O)CC[C@]3(C)C(=CCC4[C@@]5(C)CC[C@H](O[C@@H]6O[C@H](C(=O)O)[C@@H](O)[C@H](O)[C@H]6OC6OC(CO)C(O)C(O)C6O)C(C)(C)C5CC[C@]43C)[C@@H]2C1 (some centres undefined),outcome,[1],inactive [at 9.29 µM]
same,outcome,[2],inactive [at 9.29 µM]
COc1cc(O[C@@H]2O[C@H](CO[C@H]3OC[C@](O)(CO)[C@H]3O)[C@@H](O)[C@H](O)[C@H]2O)cc(OC)c1O,Potency,[1],inactive
same,Potency,[2],inactive
O=C(O)CC1CCC(c2ccc(NC(=O)c3nnc(Nc4ccc(F)c(F)c4)o3)cc2)CC1 (centres undefined),Potency,[1],inactive
same,Potency,[2],inactive
O=C(/C=C/c1ccc(O)cc1)OC[C@H]1O[C@H](O[C@@]2(CO)O[C@@H](CO)[C@H](O)[C@H]2O)[C@H](O)[C@@H](O)[C@@H]1O,Potency,[1],inactive
same,Potency,[2],inactive
OC[C@H]1O[C@@H](OC[C@H]2O[C@@H](OCc3ccccc3)[C@H](O)[C@@H](O)[C@@H]2O)[C@H](O)[C@@H](O)[C@@H]1O,Potency,[1],inactive
same,Potency,[2],inactive
CCC(C)/C=C(C)/C=C/C1=CC2=C(Cl)C(=O)C(C)(OC(C)=O)C(=O)C2=CN1CCCCC(N)C(=O)O (centres undefined),Potency,[1],inactive
same,Potency,[2],inactive
C=CC(C)(O)C1CC2C3(C)CCCC(C)(C)C3C(O)C(O)C2(C)O1 (centres undefined),Potency,[1],inactive
same,Potency,[2],inactive
NC(N)=NCCC[C@H](NC(=O)c1sccc1NS(=O)(=O)c1cccc2nsnc12)C(=O)O,Potency,[1],inactive
same,Potency,[2],inactive
CC1(C(=O)O)CC[C@]2(C(=O)OC3OC(CO)C(O)C(O)C3O)CC[C@]3(C)C(=CCC4[C@@]5(C)CC[C@H](OC6OCC(O)C(O)C6OC6OC(CO)C(O)C(O)C6O)C(C)(C)C5CC[C@]43C)C2C1 (some centres undefined),outcome,[1],inactive [at 9.29 µM]
same,outcome,[2],inactive [at 9.29 µM]
CC(=C\C(C)O)/C=C(\C)C(=O)CC1CC(CC(N)=O)CC(=O)O1 (centres undefined),Potency,[1],inactive
same,Potency,[2],inactive
CC1CCC2(C(=O)O)CCC3(C)C(=CCC4C5(C)C[C@@H](O)[C@@H](O)C(C)(CO)C5CCC43C)C2C1(C)O (some centres undefined),Potency,[1],inactive
same,Potency,[2],inactive
O=C(O)CC(CCc1ccccc1)OC1OC(CO)C(O)C(O)C1O (centres undefined),Potency,[1],inactive
same,Potency,[2],inactive
CCNC(=O)OC1CCN(c2nncc3cc(OC)c(OC)cc23)CC1,Potency,[1],inactive
same,Potency,[2],inactive
CC1(C)C=Cc2c(ccc3c2[N+]([O-])=C2C3(O)CC34NC(=O)C5(CCCN5C3=O)CC4C2(C)C)O1 (centres undefined),Potency,[1],inactive
same,Potency,[2],inactive
COC(=O)[C@H](Cc1cccc(C(=N)N)c1)[C@@H](C)NC(=O)c1ccc(-c2cc[n+]([O-])cc2)cc1,Potency,[1],inactive
same,Potency,[2],inactive
CC(=O)O[C@@H]1[C@@H](O)[C@H](C)O[C@@H](O[C@H]2[C@@H]3C=CO[C@@H](O[C@@H]4O[C@H](CO)[C@@H](O)[C@H](O)[C@H]4OC(C)=O)[C@@H]3[C@@]3(CO)O[C@@H]23)[C@@H]1OC(=O)/C=C/c1ccc(O)cc1,Potency,[1],inactive
same,Potency,[2],inactive
CC(C)C1NC(=O)CNC(=O)C2CCCN2C(=O)C(Cc2c[nH]c3ccccc23)NC(=O)CNC(=O)C(Cc2ccc(O)cc2)NC(=O)CNC1=O (centres undefined) (cyclo(GVGYGWP); configuration not given here),Potency,[1],inactive
same,Potency,[2],inactive
COc1cc(C(=O)OC[C@H]2O[C@@H](OC(C)(C)C(=O)O)[C@H](O)[C@@H](O)[C@@H]2O)cc(OC)c1O,Potency,[1],inactive
same,Potency,[2],inactive
C/C=C/C=C/[C@@H]1O[C@](O)([C@H](CC)C(=O)NC/C=C/C=C(\C)[C@@H](OC)[C@@H](C)[C@@H]2O[C@H](/C=C/C=C/C=C(\C)C(=O)c3c(O)ccn(C)c3=O)[C@H](O)[C@@H]2O)[C@H](O)[C@H](O)C1(C)C,outcome,[1],inactive [at 9.29 µM]
same,outcome,[2],inactive [at 9.29 µM]
COC(=O)C(CC1(O)c2ccccc2N2C(=O)C(CC(C)C)NC21)n1cnc2ccccc2c1=O (centres undefined),Potency,[1],inactive
same,Potency,[2],inactive
CC(=O)/C=C/C1C(C)CC(O[C@@H]2O[C@H](CO)[C@@H](O)[C@H](O)[C@H]2O)CC1(C)C (some centres undefined),Potency,[1],inactive
same,Potency,[2],inactive
Cc1occc(=O)c1O[C@@H]1O[C@H](CO[C@@H]2OC[C@](O)(CO)[C@H]2O)[C@@H](O)[C@H](O)[C@H]1O,Potency,[1],inactive
same,Potency,[2],inactive
CC(=O)/C=C/C1(O)C(C)(C)CC(O)CC1(C)O (centres undefined),Potency,[1],inactive
same,Potency,[2],inactive
CC(C)=CCC[C@](C)(O[C@@H]1O[C@H](CO[C@@H]2O[C@@H](CO)[C@H](O)[C@H]2O)[C@@H](O)[C@H](O)[C@H]1O)[C@H]1CC[C@]2(C)[C@@H]1[C@H](O)C[C@@H]1[C@@]3(C)CC[C@H](O[C@@H]4O[C@H](CO)[C@@H](O)[C@H](O)[C@H]4O[C@@H]4O[C@H](CO)[C@@H](O)[C@H](O)[C@H]4O)C(C)(C)[C@@H]3CC[C@]12C,Potency,[1],inactive
same,Potency,[2],inactive
CC/C=C/C(O)C(O)C1=C(C)C(=O)C2(O1)C(=O)NC(OC)(C(=O)c1ccccc1)C2O (centres undefined),Potency,[1],inactive
same,Potency,[2],inactive
C=CC(C)(C)C12Nc3c(ccc4c3OC(C)(C)C=C4)C1(O)CC1C(=O)N3CCCC3C(=O)N12 (centres undefined),Potency,[1],inactive
same,Potency,[2],inactive
O=C(c1c2ccccc2cc2ccccc12)N1CCC(N2CCC[C@@H](C(=O)N3CCOCC3)C2)CC1,Potency,[1],inactive
same,Potency,[2],inactive
CC(C/C=C/C(C)(C)O)C1CCC(C)(O)C(O)C1 (centres undefined),Potency,[1],inactive
same,Potency,[2],inactive
CC1(C)CCC2(C(=O)O)C(O)CC3(C)C(=CCC4C5(C)CCC(OC6OC(CO)C(O)C(O)C6OC6OC(CO)C(O)C(O)C6OC6OCC(O)(CO)C6O)C(C)(C)C5CCC43C)C2C1 (centres undefined),outcome,[1],inactive [at 9.29 µM]
same,outcome,[2],inactive [at 9.29 µM]
CC1(C)C2CC[C@]3(C)C(C(=O)C=C4[C@H]5C[C@@](C)(C(=O)O)CC[C@]5(C)CC[C@]43C)[C@@]2(C)CC[C@@H]1O (some centres undefined),Potency,[1],inactive
same,Potency,[2],inactive
OC[C@@]1(O)CO[C@@H](OC[C@H]2O[C@@H](OCc3ccccc3)[C@H](O)[C@@H](O)[C@@H]2O)[C@@H]1O,Potency,[1],inactive
same,Potency,[2],inactive
C[C@@H]1CC2OC(=O)C3=C2C(CCC3O)[C@@]12C[C@@H](c1ccoc1)OC2=O (some centres undefined),Potency,[1],inactive
same,Potency,[2],inactive
COC(=O)C1(C)CCCC2(C)c3ccc(C(C)C)cc3C(O)C(O)C12 (centres undefined),Potency,[1],inactive
same,Potency,[2],inactive
CCC(=O)OCC(=O)[C@@]1(OC(=O)CC)[C@@H](C)C[C@H]2[C@@H]3CCC4=CC(=O)C=C[C@]4(C)[C@@]3(F)[C@@H](O)C[C@@]21C,Potency,[1],inactive
same,Potency,[2],inactive
CC(C)=CCC(O)[C@](C)(O)C1[C@H](O)C[C@@]2(C)C3CC=C4C(C[C@H](O)[C@@H](O[C@@H]5O[C@H](CO)[C@@H](O)[C@H](O)[C@H]5O)C4(C)C)[C@]3(C)C(=O)C[C@]12C (some centres undefined),Potency,[1],inactive
same,Potency,[2],inactive
C=C(C)[C@@H]1CC[C@]2(C(=O)O)CC[C@]3(C)C(CCC4[C@]5(C)C(CC[C@]43C)C(C)(C)[C@@H](O)[C@@H]5C(=O)O)C12 (some centres undefined),Potency,[1],inactive
same,Potency,[2],inactive
COCCN1CCC(C(=O)NO)(S(=O)(=O)c2ccc(Oc3ccc(OC(F)(F)F)cc3)cc2)CC1,Potency,[1],inactive
same,Potency,[2],inactive
CC(=O)OC1CC2C(C)(C)C(=O)C=CC2(C)C2CC(=O)C3=C(CCC3C3=CC(O)OC3=O)C12C (centres undefined),Potency,[1],inactive
same,Potency,[2],inactive
CC1CC2(O)OC(=O)C3=C2C(CCC3)[C@@]12C[C@@H](c1ccoc1)OC2=O (some centres undefined),Potency,[1],inactive
same,Potency,[2],inactive
C[C@@H]1O[C@@H](O[C@H]2[C@H](O[C@H]3[C@H](O[C@H]4CC[C@@]5(C)C(CC[C@]6(C)C5CC=C5[C@@H]7CC(C)(C)C[C@@H](O)[C@]7(C)CC[C@]56C)[C@@]4(C)CO)O[C@H](C(=O)O)[C@@H](O)[C@@H]3O)O[C@H](CO)[C@H](O)[C@@H]2O)[C@H](O)[C@H](O)[C@H]1O (some centres undefined),outcome,[1],inactive [at 9.29 µM]
same,outcome,[2],inactive [at 9.29 µM]
N#Cc1cccc(-c2nc(-c3cccnc3)no2)c1,Potency,[1],inactive
same,Potency,[2],inactive
Cc1cc(CO)c(O)c(C(=O)CC2CC(=O)NC(=O)C2)c1,Potency,[1],inactive
same,Potency,[2],inactive
